# PubChem BioAssay (NCI)
# “And” between values parts separate entries of the source, which are not always exact repeats. Equal values may be shown once. About 83,000 compounds went through this panel and 20% of them were active in at least one assay; those are over-represented in the sample as a whole.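 Assay: single dose, 48 h. Readout: percent growth (0 = no net growth; negative = cell death). Active: <10.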 The source made the active and inactive calls.
# Test system: MDA-MB-468 breast
# Experiment: NCI-60 one-dose screen, 48 h (100 = growth as untreated, 0 = no growth, -100 = all killed)
# Settings: 10 µM unless noted
row,Structure (SMILES),growth
1,NC(N)=NC(N)=NCCCc1ccco1,107% (inactive)
2,Cc1cc(Cl)cc(CN(Cc2ccccc2)Cc2c(O)ccc3ccccc23)c1O,102% (inactive)
3,CSCC[C@@H]1C(=O)N(C)[C@H](C(C)(C)C)N1C(=O)c1ccccc1,105% (inactive)
4,COc1cc(C(=O)/C=C/c2cc(C(=O)c3cc(OC)c(OC)c(OC)c3)ccc2OC)ccc1N,-44.7% (active)
5,COc1cc(NCc2ccccc2O)c2ncccc2c1,90.4% (inactive)
6,NC1=NN=C2N(N)C(=O)c3cnn(-c4ccccc4)c3N2c2nc(-c3ccccc3)cc(-c3ccccc3)c21,110% (inactive)
7,O=C1Nc2ccc(F)cc2C12Nc1cc(Cl)ccc1S2 (stereo not given),107% (inactive)
8,O=C(NS(=O)(=O)c1ccc2ccccc2c1)n1cc(-c2ccncc2)c(-c2ccc(Cl)c(O)c2)n1,78.3% (inactive)
9,C=C1CC[C@@H]2[C@](C)(COC(C)=O)[C@H](OC(C)=O)CC[C@@]2(C)[C@@H]1CC(NCc1ccccc1)C1=CCOC1=O (stereo not given in full),22.9% (inactive)
10,CN(C)C1CCN(C(=O)c2ccc(NC(=O)Nc3ccc(-c4nc(N5CCOCC5)c5cccn5n4)cc3)cc2)CC1,-60.1% (active)
11,CCCCCC(CCC)COC(=O)c1ccc(OC)cc1 (stereo not given),104% (inactive)
12,S=C(NCCNC(=S)[S][Sn]([c]1ccccc1)([c]1ccccc1)[c]1ccccc1)[S][Sn]([c]1ccccc1)([c]1ccccc1)[c]1ccccc1,-97.9% (active)
13,O=C1Nc2cc(-c3ccc(NC(=O)C4CC4)cc3)ccc2/C1=C/c1ccc[nH]1,0.756% (active)
14,CC(=O)Oc1ccccc1C(=O)Nc1ccc(C(=O)/C=C/c2cccs2)cc1,109% (inactive)
15,COc1ccc(-c2nn(-c3cccc(NC(=O)Nc4cc(C(F)(F)F)cc(C(F)(F)F)c4)c3)cc2-c2ccncc2)cc1Cl,17.7% (inactive)
16,Cn1cc(-c2csc(-c3cn(CCNC(=O)OC(C)(C)C)c4ccc(F)cc34)n2)c2cccnc21,19.5% (inactive)
17,CN(CCc1ccccn1)c1ccccc1,113% (inactive)
18,CC1=C(C/C=C(\C)CCC[C@H](C)CCC[C@H](C)CCCC(C)C)C(=O)c2ccccc2C1=O,116% (inactive)
19,Nc1ncnc2c1c(-c1cccc(OCc3ccccc3)c1)cn2C1CC(CN2CCC2)C1 (stereo not given),-12.3% (active)
20,COc1ccc(-c2nc(SC(C)C)nc(NNC(N)=O)c2C#N)cc1,80.5% (inactive)

row,Structure (SMILES),growth
1,CO[C@H]1NC(=O)N(S(=O)(=O)c2ccc(Cl)cc2)[C@@H]1OC,110% (inactive)
2,COc1ccc(-c2nnc(-c3c(-c4ccccc4)nc4ncccn34)o2)cc1OC,99.1% (inactive)
3,CCN1C(=O)N(CC)C2C1NN=c1s/c(=C\c3ccc(Br)cc3)c(=O)n12 (stereo not given),7.21% (active)
4,CCOc1ccc(Nc2nc(-c3ccc4c(c3)NC(=O)CO4)cs2)cc1,17.8% (inactive)
5,OC(c1cc(-c2ccc(C(F)(F)F)cc2)nc(C(F)(F)F)c1)C1CCCCN1 (stereo not given),-88.4% (active) and -89.6% (active) and -76.3% (active)
6,Nc1c(C(=O)c2ccc(F)cc2)sc2nc3c(cc12)CCCC3,59.9% (inactive)
7,C[C@@H]1CCC2=C(CCC[C@]2(C)C(=O)O)[C@@]1(C)CCc1ccoc1,95.4% (inactive)
8,CCCCCCCCN(CCCCCCCC)CC(O)c1cc(Cl)ccc1OC (stereo not given),32.6% (inactive)
9,COc1cc(-c2nc(-c3ccccc3)[nH]c2-c2ccnc(NCCCNS(=O)(=O)c3ccc(C)cc3)n2)ccc1F,79.4% (inactive)
10,c1cnc2nc3c(cc2c1)oc1ccccc13,81% (inactive)
11,C(=C\c1cn(-c2ccccc2)nc1-c1ccccc1)/c1nnc(-c2c[nH]c3ccccc23)o1,87.1% (inactive)
12,CCOC(=O)Nc1ccc(-c2nc(-c3cccc(O)c3)c(-c3ccnc(Br)c3)[nH]2)cc1,10.7% (inactive)
13,C/C(=N\NC(N)=O)c1c(O)sc(=O)[nH]c1=O,97.4% (inactive)
14,Cc1nc2ccccc2n1CC1NC(=O)NC1=O (stereo not given),97.6% (inactive)
15,CCCCCCCN(CCCCCCC)C(=N)c1ccnc2ccccc12,-83.5% (active)
16,Cc1ccc(-c2nc(N3CCN(CC(=O)Nc4ccc(Cl)c(C(F)(F)F)c4)CC3)c3ccccc3n2)cc1,93.9% (inactive)
17,CCN(Cc1ccccc1)c1ccc(C=O)cc1,62.9% (inactive)
18,O=C(c1ccc(O)c(C(=O)N2Cc3ccc(OCCC[P+](c4ccccc4)(c4ccccc4)c4ccccc4)cc3C2)c1)N1Cc2cccc(F)c2C1,2.97% (active)
19,CCCCOc1ccc(/C=N/Nc2cc(C)nc3ccc(Br)cc23)cc1,32.2% (inactive)
20,c1ccc2sc(SCCCn3ccnc3)nc2c1,61.8% (inactive)
